Results filed as inconclusive are left out. For some assays here: Potency and affinity values are given separately. Active and inactive are the calls of the source. Unless noted, how the calls were made is not given here.
How the values were obtained:
[1] = qHTS Assay for Identifying Gametocytocidal Compounds (AID 743244; active means well fitted curve in the direction sought with a large enough effect; an effect the other way counts as inactive or inconclusive; further: potency means the concentration at half of the fitted maximal effect;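 on max response: on the % scale 0 is the no-effect control and ±100 the full control effect; actives lower the fluorescent signal which means gametocytes are killed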); settings: P. falciparum 3D7 stage III-V gametocytes, alamarBlue, 72 h; max response: stronger effect = lower value
How it was run: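 Using 20,000 stage III–V 3D7 gametocytes per well, compounds were incubated 72 h under 37 °C/5% CO2. Viability was then assessed by 24 h alamarBlue reduction, measured fluorometrically at 525/598 nm.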

[2] = qHTS profiling for inhibitors of Plasmodium falciparum (3D7) proliferation (AID 743322);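 further: infected erythrocytes exposed to compound for 72 h before lysis; 100% = DMSO vehicle wells and 0% = 0.29 µM artemisinin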; settings: P. falciparum 3D7 proliferation; at 28.7 µM (top of the series)
How it was run: (§1)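 Parasite DNA was quantified by SYBR Green I fluorescence (ex 485, em 535 nm) after overnight lysis in saponin/Triton buffer at room temperature. Cultures at 0.3% parasitemia and 2.5% hematocrit were first exposed to compound for 72 h at 37 C; signals were normalised to artemisinin (0.29 uM) and vehicle wells.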

[3] = qHTS profiling for inhibitors of Plasmodium falciparum (DD2) proliferation (AID 743323); settings: lower = more inhibition; at 28.7 µM (top of the series)
How it was run: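 Parasite proliferation measured via DNA-dye fluorescence, as uninfected erythrocytes lack DNA. Cultures at 0.3% parasitemia and 2.5% hematocrit incubated 72 h with compound; signal scaled between vehicle and 0.29 uM artemisinin wells.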

[4] = qHTS profiling for inhibitors of Plasmodium falciparum (HB3) proliferation (AID 743324; active means well fitted curve in the direction sought with a large enough effect; an effect the other way counts as inactive or inconclusive;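 further: 100% = DMSO vehicle wells and 0% = artemisinin-treated control wells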); settings: Plasmodium falciparum HB3 blood-stage proliferation; at 28.7 µM (top of the series)
How it was run: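 SYBR Green fluorescence (485 ex/535 em) of lysed cultures, incubated overnight at room temperature in the dark, quantifies parasite DNA. Infected erythrocytes at 0.3% parasitemia and 2.5% hematocrit were exposed 72 h; values normalized to DMSO and 0.29 uM artemisinin controls.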

[5] = qHTS profiling of the MIPE4 collection as inhibitors of Plasmodium falciparum (3D7) proliferation (AID 743344);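 further: scaled between DMSO vehicle wells and 0.29 µM artemisinin as full inhibition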; settings: P. falciparum 3D7 in erythrocytes, SYBR Green DNA fluorescence, 72 h; at 28.5 µM (top of the series) unless noted
How it was run: as §1

[6] = qHTS profiling of the MIPE4 collection as inhibitors of Plasmodium falciparum (DD2) proliferation (AID 743345); settings: P. falciparum Dd2 in erythrocytes, SYBR Green DNA, 72 h; at 28.5 µM (top of the series) unless noted
How it was run: as §1

[7] = qHTS profiling of the MIPE4 collection as inhibitors of Plasmodium falciparum (DD2) proliferation (Rep 2) (AID 743346); settings: P. falciparum Dd2 in erythrocytes, SYBR Green DNA, 72 h; at 28.5 µM (top of the series) unless noted
How it was run: as §1

[8] = qHTS profiling of the MIPE4 collection as inhibitors of Plasmodium falciparum (HB3) proliferation (AID 743347);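 further: plate controls were DMSO vehicle wells for no effect and artemisinin wells for full effect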; settings: P. falciparum HB3 in erythrocytes, SYBR Green DNA, 72 h; at 28.5 µM (top of the series) unless noted
How it was run: as §1

[9] = Ebola virus entry assay, green fluorescence channel
[10] = qHTS for compounds that reverse cellular toxicity of Amyloid beta (A-beta) peptide in yeast: LOPAC Validation Assay (AID 720559; active means well fitted curve in the direction sought with a large enough effect; an effect the other way counts as inactive or inconclusive;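 further: plate controls were DMSO for no effect and equimolar ferric chloride plus clioquinol rescue for full effect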)
How it was run: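 Yeast cells expressing toxic A-beta were combined with pinned compounds in growth medium and incubated 48 hr at 30 C. Growth was read as absorbance at 600 nm and normalized to DMSO and to an equimolar FeCl3/clioquinol positive control.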

[11] = qHTS for Activators of Parkin Expression: LOPAC Validation Assay (FLuc Reporter) (AID 720573; active means well fitted curve in the direction sought with a large enough effect; an effect the other way counts as inactive or inconclusive;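 further: 0% = DMSO and 100% = positive control compounds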)
How it was run: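 Neuronal cell line stably carrying FLuc/NLuc coincidence reporter under Parkin promoter; cells plated 24 h, then compounds added in 7-point dose response for 24 h at 37 C. FLuc luminescence read; normalized to DMSO and positive control (100%).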

[12] = biological target: T1, Hexokinase-4 (Homo sapiens) + Glucokinase regulatory protein (Homo sapiens) (UniProt P35557+Q14397); assay: qHTS assay for inhibitors of recombinant human GCK-GKRP interaction: Diaphorase-coupled assay (AID 743205; active means well fitted curve in the direction sought with a large enough effect; an effect the other way counts as inactive or inconclusive)
T1 sequence (P35557 whole entry, looked up): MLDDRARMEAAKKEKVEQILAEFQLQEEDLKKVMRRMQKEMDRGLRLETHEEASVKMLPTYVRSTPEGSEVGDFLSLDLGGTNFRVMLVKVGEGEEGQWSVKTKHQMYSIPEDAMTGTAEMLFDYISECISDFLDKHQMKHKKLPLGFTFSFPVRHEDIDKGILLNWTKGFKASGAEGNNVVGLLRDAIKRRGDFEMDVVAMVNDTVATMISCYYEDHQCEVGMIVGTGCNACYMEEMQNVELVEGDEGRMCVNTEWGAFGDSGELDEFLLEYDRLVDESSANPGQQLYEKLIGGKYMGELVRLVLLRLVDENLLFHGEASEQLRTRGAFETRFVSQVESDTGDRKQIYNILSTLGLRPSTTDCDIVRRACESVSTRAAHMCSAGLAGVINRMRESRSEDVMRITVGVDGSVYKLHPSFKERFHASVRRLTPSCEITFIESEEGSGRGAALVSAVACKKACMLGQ
T1 sequence (Q14397 whole entry, looked up): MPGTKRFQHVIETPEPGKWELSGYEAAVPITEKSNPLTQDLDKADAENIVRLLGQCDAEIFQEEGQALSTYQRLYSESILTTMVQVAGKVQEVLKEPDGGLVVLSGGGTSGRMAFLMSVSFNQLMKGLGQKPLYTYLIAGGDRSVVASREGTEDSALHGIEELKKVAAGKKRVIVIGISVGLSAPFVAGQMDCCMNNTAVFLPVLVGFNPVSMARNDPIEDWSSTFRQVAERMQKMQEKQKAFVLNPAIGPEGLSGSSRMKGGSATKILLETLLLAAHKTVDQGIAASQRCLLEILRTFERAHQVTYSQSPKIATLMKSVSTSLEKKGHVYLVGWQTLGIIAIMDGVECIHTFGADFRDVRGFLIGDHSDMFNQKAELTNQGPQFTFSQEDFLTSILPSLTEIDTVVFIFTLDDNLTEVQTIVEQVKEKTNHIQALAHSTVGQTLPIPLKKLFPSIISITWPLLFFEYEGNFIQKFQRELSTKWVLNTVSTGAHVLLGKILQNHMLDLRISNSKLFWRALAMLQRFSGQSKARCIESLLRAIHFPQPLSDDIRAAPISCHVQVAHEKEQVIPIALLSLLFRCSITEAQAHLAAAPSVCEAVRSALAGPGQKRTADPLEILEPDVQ
How it was run: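 GST-GCK (10 nM) with FLAG-GKRP (10 nM), 5 mM glucose and 0.4 mM ATP in pH 7.6 Hepes; compounds preincubated 20 min with substrate. G6PDH/diaphorase coupling converts resazurin to resorufin, read kinetically (ex 525/em 590 nm) for 30 min.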

[13] = biological target: T1, Hexokinase-4 (Homo sapiens) + Glucokinase regulatory protein (Homo sapiens); assay: qHTS assay for inhibitors of recombinant human GCK-GKRP interaction: ADP-Glo assay (AID 743206; active means well fitted curve in the direction sought with a large enough effect; an effect the other way counts as inactive or inconclusive;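 further: plate controls were DMSO plus enzyme for no effect and no enzyme for full effect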)
How it was run: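 Pin-transferred compounds meet a 15 nM GST-GCK/15 nM FLAG-GKRP/2 uM S6P mix (dispense concentrations). ATP is then added to 0.4 mM final with 5 mM glucose, and the reaction runs 60 min at room temperature. ADP is quantified luminescently.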

[14] = biological target: T1, Hexokinase-4 (Homo sapiens) + Glucokinase regulatory protein (Homo sapiens); assay: qHTS assay for inhibitors of recombinant human GCK-GKRP interaction: HTRF assay (AID 743207; active means well fitted curve in the direction sought with a large enough effect; an effect the other way counts as inactive or inconclusive;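 further: 0% = DMSO with GCK present and -100% = DMSO wells lacking GCK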)
How it was run: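 GST-GCK and FLAG-GKRP (5 nM each) were combined with 2 uM S6P in pH 7.1 Hepes/MgCl2/KCl/DTT buffer, then compound and anti-FLAG XL665/anti-GST K antibodies were added. After 60 min at room temperature, HTRF 665/615 nm emission was read.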
Wherever efficacy is given: 0% is about no effect.

Q: Which results are given for CC1=C2C[C@@H]3[C@@H](CC=C4C[C@@H](O)CC[C@@]43C)[C@@H]2CC[C@]12O[C@H]1C[C@H](C)CN[C@H]1[C@H]2C?
A: Potency [1]: 23.5 µM (active); remaining parasite growth % (stronger effect = lower value) [2]: 66.1%; activity, percent of control [3]: 39%; remaining proliferation (% of control), lower = more inhibition [4]: 5.81%; parasite growth, % of DMSO control [5]: 61.1%; parasite growth remaining, % of DMSO control (lower = more inhibition) [6]: 16.2%; parasite growth, % of control (lower = inhibition) [7]: 33.5%; growth, % of control [8]: 71.2%

Q: Which results are given for CCN(CC)CCOC(=O)C(O)(c1ccccc1)c1ccccc1?
A: max response [1]: -7.9% (inactive); efficacy [9]: -15.5% (inactive)

Q: Which max response [1] does the source give for CCCCC/C=C\C/C=C\C/C=C\C/C=C\CCCC(=O)NC1CC1 here?
A: Its max response is 45.8% (inactive).

Q: And the remaining parasite growth % (stronger effect = lower value) [2]?
A: Its remaining parasite growth % (stronger effect = lower value) is 6.79%.

Q: And the activity, percent of control [3]?
A: The activity, percent of control was 5.26%.

Q: What about the remaining proliferation (% of control), lower = more inhibition [4] of the same compound?
A: The remaining proliferation (% of control), lower = more inhibition was 3.08%.

Q: For CN(C)CCc1ccc(O)cc1, which max response [1] is on record?
A: Its max response is -0.843% (inactive).

Q: What about the parasite growth, % of DMSO control [5] of the same compound?
A: Its parasite growth, % of DMSO control is 103%.

Q: What about the parasite growth remaining, % of DMSO control (lower = more inhibition) [6] of the same compound?
A: Its parasite growth remaining, % of DMSO control (lower = more inhibition) is 95.5%.

Q: And the parasite growth, % of control (lower = inhibition) [7]?
A: Its parasite growth, % of control (lower = inhibition) is 111%.

Q: What about the growth, % of control [8] of the same compound?
A: The growth, % of control was 104%.

Q: And the efficacy [9]?
A: Its efficacy is -10.6% (inactive).

Q: With COC[C@H]1OC(=O)c2coc3c2[C@@]1(C)C1=C(C3=O)C2CCC(=O)[C@@]2(C)C[C@H]1OC(C)=O (some centres undefined) as the compound, how does the outcome [10] read?
A: Its outcome is “inactive”.

Q: And the outcome [11]?
A: Its outcome is “inactive”.

Q: And the outcome [12]?
A: Its outcome is “inactive”.

Q: And the outcome [13]?
A: Its outcome is “inactive”.

Q: And the outcome [14]?
A: Its outcome is “inactive”.

Q: What about the max response [1] of the same compound?
A: The max response was 9.51% (inactive).

Q: What about the remaining parasite growth % (stronger effect = lower value) [2] of the same compound?
A: The remaining parasite growth % (stronger effect = lower value) was 74.1%.

Q: And the activity, percent of control [3]?
A: Its activity, percent of control is 57.9%.

Q: What about the remaining proliferation (% of control), lower = more inhibition [4] of the same compound?
A: Its remaining proliferation (% of control), lower = more inhibition is 74%.

Source: PubChem BioAssay (NCATS)
